Results as given in PubChem BioAssay AID624345 (National Center for Advancing Translational Sciences (NCATS), 2012).
The source made the active and inactive calls.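 The calls were made as follows: active = IC50 of 75 µM or lower for blocking USP2 cleavage of diubiquitin, judged on gels; inconclusive = IC50 above 75 µM but below 100 µM; inactive = IC50 of 100 µM or more.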

target: Ubiquitin carboxyl-terminal hydrolase 2 (Homo sapiens) (UniProt O75604); experiment: Inhibitors of USP1/UAF1: Hit Validation in USP2 Diubiquiting Gel Assay; conditions: USP2 K63-diubiquitin cleavage, SDS-PAGE gel densitometry
Sequence (O75604 whole entry, looked up): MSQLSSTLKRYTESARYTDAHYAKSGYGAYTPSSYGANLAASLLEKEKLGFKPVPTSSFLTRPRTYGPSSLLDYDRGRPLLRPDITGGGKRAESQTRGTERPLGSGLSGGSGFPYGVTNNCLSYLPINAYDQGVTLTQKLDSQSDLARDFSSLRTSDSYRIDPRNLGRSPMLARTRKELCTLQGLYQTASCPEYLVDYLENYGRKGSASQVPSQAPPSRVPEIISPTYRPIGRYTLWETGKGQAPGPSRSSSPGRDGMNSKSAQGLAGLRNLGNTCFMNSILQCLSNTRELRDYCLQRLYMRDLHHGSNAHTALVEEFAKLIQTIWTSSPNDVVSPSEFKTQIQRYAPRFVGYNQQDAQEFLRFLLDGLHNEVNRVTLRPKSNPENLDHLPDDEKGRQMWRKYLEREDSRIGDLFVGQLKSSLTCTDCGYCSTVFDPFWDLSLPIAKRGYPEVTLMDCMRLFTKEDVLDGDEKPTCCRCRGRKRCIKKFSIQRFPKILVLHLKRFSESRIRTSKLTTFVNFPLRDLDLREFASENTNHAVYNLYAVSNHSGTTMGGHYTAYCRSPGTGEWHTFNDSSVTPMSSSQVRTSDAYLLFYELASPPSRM
Source text: Deubiquitinating enzymes (DUBs) are a class of enzymes that can cleave isopeptide bond formed between the C-terminal carboxylate of ubiquitin and a lysine side-chain amino group on the target protein. Among them, ubiquitin specific proteases (USPs) constitute the largest DUB family. Human USPs are emerging as promising targets for pharmacological intervention because of their connection to a number of human diseases, including prostate, colon and breast cancer (1, 2), pediatric acute lymphoblastic leukemia (3), and familial cylindromatosis (4). The advantage of inhibiting USPs lies in the potential specificity of therapeutic intervention that can lead to better efficacy and reduce nonspecific side effects. In a collaboration between the University of Delaware and the NIH Chemical Genomics Center, a high-throughput screen assay was developed to screen for USP1/UAF1 inhibitors. This miniaturized assay has a fluorescent read-out and is used to screen the NIH Molecular Libraries Small Molecule Repository (MLSMR) in order to identify a small molecule that inhibits USP1. Follow-up assays have also been developed to further test the hits from the primary screen. This assay validates the hits identified from the primary screen using a USP2 diubiquiting gel assay. NIH Chemical Genomics Center [NCGC] NIH Molecular Libraries Probe Centers Network [MLPCN] MLPCN Grant: DA030552 Assay Submitter (PI): Zhihao Zhuang, University of Delaware 1. Priolo, C., et al. (2006) The isopeptidase USP2a protects human prostate cancer from apoptosis. Cancer Res 66, 8625-8632 2. Popov, N., et al. (2007) The ubiquitin-specific protease USP28 is required for MYC stability. Nat Cell Biol 9, 765-774 3. […]
The inhibition assay contains 20 nM USP2, 2 microM K63 linked diubiquitin, and inhibitors at varied concentrations (0.08 microM - 114 microM). […] The intensity of the individual diubiquitin and monoubiquitin band was quantified using Quantity One 4.3.1 (Biorad, Hercules, CA). The percentage of the conversion was determined and used to calculate the reaction rate. […]

outcome, inactive:
Cc1cccc(CNc2ccnc(-c3ccccc3C(F)(F)F)n2)c1, Cc1ccccc1-c1nc(NCc2cccs2)c2ccccc2n1, FC(F)(F)c1ccccc1-c1nc(NCc2cccs2)c2ccccc2n1
